Assay [1] is described as follows: E. coli DRC41 culture turbidity changes, primary screen, E. coli filamentation inducer project, strain DRC41, OD650, 48 h (AID 1152).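 Also: E. coli MC1000 strain DRC41 lacking acrAB efflux pump and sulA.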 The conditions noted are these: E. coli DRC41 (acrAB sulA), higher = more signal, called active from +8 up or from −8 down.
Assay [2] can be described thus: small-molecule binders of probe aLefty1, primary screen, biochemical, small-molecule microarray, 635/667 nm fluorescence (AID 1153).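 Also: score merges spot fluorescence with signal-to-noise ratio from the scanned slide images.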 The conditions noted are these: higher = more signal.
Assay [3] can be described thus: PSAC antagonists in infected red cells, primary screen, cell-based, P. falciparum Indochina, OD700, 1 h (AID 1154). The conditions noted are these: P. falciparum Indochina infected RBC osmotic lysis, higher = more signal, called active from +8 up or from −8 down.
A short description of assay [4]: PSAC antagonists in infected red cells, primary screen, cell-based, P. falciparum Indochina, OD700, 2 h (AID 1155).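 Also: lysis reports solute entry through the parasite surface anion channel PSAC; channel blockers reduce lysis of infected cells.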 The following applies: P. falciparum Indochina infected erythrocytes, osmotic lysis OD700; higher = more signal, called active from +8 up or from −8 down.
Assay [5] is described as follows: osmotic lysis modulators in infected erythrocytes, primary screen, PSAC antagonist project, cell-based, P. falciparum Indochina, OD700, 3 h (AID 1156). The following applies: higher = more signal, called active from +8 up or from −8 down.
Assay [6] can be described thus: PSAC antagonists in infected red cells, primary screen, cell-based, P. falciparum Indochina, OD700, 18 h (AID 1157). The conditions noted are these: P. falciparum Indochina infected erythrocytes, osmotic lysis OD700, 18 h; higher = more signal, called active from +8 up or from −8 down.
Assay [7] is described as follows: modulators of S6 phosphorylation in cells, primary screen, cell-based, A549, cytoblot, luminescence, serum-stimulated (AID 1158).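 Also: serum-stimulated A549 lung adenocarcinoma cells; signal is phosphorylated S6 detected by cytoblot immunostaining with HRP secondary.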 The conditions noted are these: A549 phospho-S6 cytoblot, 5 h, higher = more signal.
For assay [8], the target named is NADPH oxidase 2 (Homo sapiens) (UniProt P04839). In words: NOX2-dependent H2O2 signal modulators, primary screen, NOX inhibitor project, cell-based, HEK293-NOX2, PMA-stimulated, Amplex Red fluorescence (AID 1159). Also: test concentration not given here. The conditions noted are these: 45 min, higher = more signal, called active from +8 up or from −8 down.
Chain of NADPH oxidase 2 (Homo sapiens) (P04839 whole entry, looked up): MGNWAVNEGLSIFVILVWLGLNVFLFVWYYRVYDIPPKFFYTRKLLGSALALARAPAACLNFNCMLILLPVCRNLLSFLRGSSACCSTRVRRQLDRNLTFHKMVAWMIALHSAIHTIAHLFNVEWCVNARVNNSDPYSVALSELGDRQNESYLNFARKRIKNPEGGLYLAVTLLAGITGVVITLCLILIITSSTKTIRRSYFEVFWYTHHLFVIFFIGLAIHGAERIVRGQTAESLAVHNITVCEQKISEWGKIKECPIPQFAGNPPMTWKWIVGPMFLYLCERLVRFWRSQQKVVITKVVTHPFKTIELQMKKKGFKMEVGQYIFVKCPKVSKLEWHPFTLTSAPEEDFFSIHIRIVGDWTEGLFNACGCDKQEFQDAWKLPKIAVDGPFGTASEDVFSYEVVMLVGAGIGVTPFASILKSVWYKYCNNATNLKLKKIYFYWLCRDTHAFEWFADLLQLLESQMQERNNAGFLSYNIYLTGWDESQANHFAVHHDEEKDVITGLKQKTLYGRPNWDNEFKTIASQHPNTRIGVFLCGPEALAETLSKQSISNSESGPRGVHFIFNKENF
For assay [9], the target named is NADPH oxidase 4 (Homo sapiens) (UniProt Q9NPH5). As to the kind of experiment: NOX4-dependent H2O2 signal modulators, primary screen, NOX inhibitor project, cell-based, HEK293-NOX4, tetracycline-induced, Amplex Red fluorescence (AID 1160). The conditions noted are these: 45 min, higher = more signal, called active from +8 up or from −8 down.
Chain of NADPH oxidase 4 (Homo sapiens) (Q9NPH5 whole entry, looked up): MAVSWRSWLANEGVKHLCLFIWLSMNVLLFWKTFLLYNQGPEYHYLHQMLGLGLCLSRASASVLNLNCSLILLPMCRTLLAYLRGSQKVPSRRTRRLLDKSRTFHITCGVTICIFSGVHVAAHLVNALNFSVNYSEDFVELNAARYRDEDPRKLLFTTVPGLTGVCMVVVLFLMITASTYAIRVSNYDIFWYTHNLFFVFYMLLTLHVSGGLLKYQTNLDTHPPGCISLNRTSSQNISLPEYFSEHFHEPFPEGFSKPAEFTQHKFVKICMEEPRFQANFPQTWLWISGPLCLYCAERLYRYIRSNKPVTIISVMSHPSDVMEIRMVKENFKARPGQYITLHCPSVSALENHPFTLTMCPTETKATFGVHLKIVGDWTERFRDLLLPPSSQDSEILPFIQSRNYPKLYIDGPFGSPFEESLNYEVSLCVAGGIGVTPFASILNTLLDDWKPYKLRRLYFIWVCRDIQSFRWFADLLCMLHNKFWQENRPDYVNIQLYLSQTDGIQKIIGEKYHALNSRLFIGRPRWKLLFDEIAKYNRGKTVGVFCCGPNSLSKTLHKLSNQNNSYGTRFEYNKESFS
Assay [10] deals with NADPH oxidase 5 (Homo sapiens) (UniProt Q96PH1). As to the kind of experiment: NOX5-dependent H2O2 signal modulators, primary screen, NOX inhibitor project, cell-based, HEK293-NOX5, Amplex Red fluorescence (AID 1161). The following applies: HEK293-NOX5, ionomycin, 45 min, higher = more signal.
Chain of NADPH oxidase 5 (Homo sapiens) (Q96PH1 whole entry, looked up): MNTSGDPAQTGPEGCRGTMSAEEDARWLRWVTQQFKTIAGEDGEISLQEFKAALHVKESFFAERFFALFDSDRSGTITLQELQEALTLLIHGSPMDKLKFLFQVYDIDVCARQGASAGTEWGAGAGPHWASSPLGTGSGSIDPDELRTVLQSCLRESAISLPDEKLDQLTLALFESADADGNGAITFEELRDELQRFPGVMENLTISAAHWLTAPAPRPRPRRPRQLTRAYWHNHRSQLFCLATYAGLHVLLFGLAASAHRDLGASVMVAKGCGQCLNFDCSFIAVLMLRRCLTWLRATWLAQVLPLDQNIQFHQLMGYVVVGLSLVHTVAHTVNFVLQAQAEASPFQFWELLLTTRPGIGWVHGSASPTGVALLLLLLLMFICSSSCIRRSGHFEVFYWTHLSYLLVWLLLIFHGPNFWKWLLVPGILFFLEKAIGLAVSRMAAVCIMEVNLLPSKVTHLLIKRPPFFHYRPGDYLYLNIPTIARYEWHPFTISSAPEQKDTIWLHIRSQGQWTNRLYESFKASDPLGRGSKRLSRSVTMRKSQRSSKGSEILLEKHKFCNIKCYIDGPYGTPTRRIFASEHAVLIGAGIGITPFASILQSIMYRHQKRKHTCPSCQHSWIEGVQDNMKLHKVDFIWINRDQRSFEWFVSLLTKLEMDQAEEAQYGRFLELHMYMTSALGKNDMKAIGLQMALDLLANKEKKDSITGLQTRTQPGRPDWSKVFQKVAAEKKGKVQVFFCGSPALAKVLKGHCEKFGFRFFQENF
Assay [11] in a line: A549 cell viability effects, profiling panel, calcein-AM fluorescence, 48 h, basal (AID 1162). Also: test concentration not given here. The conditions noted are these: higher = more signal.
The nature of assay [12]: adipocyte viability effects, profiling panel, cell-based, 3T3-L1 adipocytes, calcein-AM fluorescence, 48 h, basal (AID 1163). Also: test concentration not given here. The following applies: 3T3-L1 adipocytes viability, higher = more signal.
The nature of assay [13]: HepG2 cell viability effects, profiling panel, calcein-AM fluorescence, 48 h, basal (AID 1164). Also: test concentration not given here. The conditions noted are these: higher = more signal.
Assay [14] in a line: MM1S cell viability effects, profiling panel, calcein-AM fluorescence, 48 h, basal (AID 1165).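 Also: viability of MM1S multiple myeloma cells under basal unstimulated conditions; test concentration not given here.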 The following applies: higher = more signal.
Assay [15] can be described thus: basal RPMI8226 viability, no added stimulus, profiling panel, cell-based, calcein-AM fluorescence, 48 h, PK04 Diversity Set (AID 1166).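 Also: cells grown under basal conditions without added stimulus; test concentration not given here.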 The conditions noted are these: RPMI8226 myeloma viability, higher = more signal.
A short description of assay [16]: basal HepG2 mitochondrial membrane potential changes, profiling panel, cell-based, JC-1 fluorescence, 24 h, 100 nL compound (AID 1167). Also: test concentration not given here. The following applies: higher = more signal.
Assay [17] in a line: basal 3T3-L1 adipocyte mitochondrial potential changes, profiling panel, cell-based, JC-1 fluorescence, 3T3-L1 adipocytes, 24 h, 100 nL compound (AID 1168). Also: test concentration not given here. The conditions noted are these: JC-1 mitochondrial fluorescence, higher = more signal, called active from +8 up or from −8 down.
Assay [18] is described as follows: basal RPMI8226 mitochondrial membrane potential changes, profiling panel, cell-based, JC-1 fluorescence, 24 h, 100 nL compound (AID 1169). Also: test concentration not given here. The following applies: RPMI8226 myeloma, JC-1 mitochondrial potential fluorescence, higher = more signal.
Assay [19] in a line: basal MM1S mitochondrial membrane potential changes, profiling panel, cell-based, JC-1 fluorescence, 24 h, 100 nL compound (AID 1170). Also: test concentration not given here. The conditions noted are these: higher = more signal.
Assay [20] can be described thus: A549 lung cancer cell viability effects, profiling panel, resazurin fluorescence, 24 h, PK04 Diversity Set (AID 1171). Also: test concentration not given here. The following applies: higher = more signal, called active from +8 up or from −8 down. (In general: The colour change of resazurin is a common sign of viable cells or microbes.)

Activity calls are given as the source filed them.

On to `CO[C@@H]1C=CCC(=O)N2CCC[C@H]2C(=O)OC[C@@H](C)C(=O)OC[C@H]1C`, for which the z-score was 1.12 (inactive) in assay [1]; 0.0026 (inactive) in assay [3]; 0.155 (inactive) in assay [4]; 0.335 (inactive) in assay [5]; 0.181 (inactive) in assay [6]; 0.467 in assay [7]. The z-score in [8] is -0.805 (inactive); in assay [9], 0.766 (inactive); in assay [10], 0.147; in assay [11], 0.623; in [12], 0.244; in [13] it was 1.17. The z-score is 0.138 in assay [14]; -0.267 in assay [15]; 0.848 in assay [16]; 0.00578 (inactive) in assay [17]; -0.257 in [18]; 0.269 in assay [19]. For the same compound, the z-score in [20] is 0.585 (inactive). The composite z-score in assay [2] amounted to 0.154.

On to `CCOC(=O)NN=C1C[C@@H](O)[C@@H](O)[C@@H]2[C@@H]3C(=O)N(C(C)(C)C)C(=O)[C@@H]3CC[C@H]12`, for which the z-score in [1] is 1.04 (inactive); in assay [3] it was 0.521 (inactive); in assay [4] it was 0.16 (inactive); in assay [5], 0.786 (inactive); in [6] it was 0.18 (inactive); in assay [7], 0.698. Further, the z-score was -1.89 (inactive) in [8]; 0.644 (inactive) in [9]; 0.0282 in assay [10]; 0.338 in assay [11]; -0.666 in assay [12]; 1.34 in assay [13]. The z-score in [14] was 0.469; in [15] it was 0.541; in [16], 0.361; in assay [17], 0.314 (inactive); in assay [18], -0.252; in assay [19] it was -1.59. In assay [20], the z-score is -0.974 (inactive). This compound displayed a composite z-score in assay [2] of 0.0701.

For the compound `C[C@H](ON=C1[C@H]2CCn3c(=O)n(-c4ccccc4)c(=O)n3[C@H]2[C@H](O)[C@@H]2O[C@H]12)c1cn([C@H](CO)Cc2ccccc2)nn1`, the z-score was 0.699 (inactive) in [1]; 0.463 (inactive) in assay [3]; -0.426 (inactive) in [4]; -0.089 (inactive) in [5]; -0.0498 (inactive) in [6]; -0.52 in [7]. The z-score in assay [8] is -0.094 (inactive); in [9], 0.535 (inactive); in assay [10] it was 0.346; in assay [11], -0.142; in assay [12], -0.443; in assay [13] it was 0.115. For the same compound, the z-score in assay [14] is -0.403; in assay [15], -0.533; in assay [16] it was -0.633; in [17], -1 (inactive); in assay [18], -0.243; in assay [19] it was 0.155. Besides, in assay [20], the z-score was -0.16 (inactive). The composite z-score in [2] turned out to be 0.0502.

Take `CC(CCN1CCCCc2nc(C)c(C)cc21)=NOC[C@@H](O)COCc1ccco1`: the z-score in assay [1] was 0.721 (inactive); in assay [3] it was 1.56 (inactive); in assay [4] it was 0.279 (inactive); in assay [5], 0.876 (inactive); in assay [6], 0.343 (inactive); in assay [7] it was 0.327. Besides, the z-score in [8] was -1.07 (inactive); in assay [9], -0.199 (inactive); in assay [10], -0.153; in assay [11], 0.224; in assay [12], 0.0279; in [13] it was -0.437. The z-score was 0.0805 in assay [14]; -1.05 in assay [15]; -1.43 in assay [16]; -1.47 (inactive) in assay [17]; 0.854 in [18]; -0.797 in assay [19]. Besides, the z-score in assay [20] was -0.701 (inactive). For the same compound, the composite z-score in assay [2] was -0.0559.

Turning to `CCN1C(=O)[C@H]2[C@H]3[C@H](O)[C@H](O)CC(=NOC[C@H]4O[C@H](c5ccccc5)C=C[C@@H]4Oc4ccc(OC)cc4)[C@@H]3CC[C@H]2C1=O`, the z-score in [1] is 0.575 (inactive); in assay [3], 10.7 (active); in [4], 1.65 (inactive); in assay [5], 0.622 (inactive); in [6], 0.809 (inactive); in [7], -0.763. The z-score in assay [8] was 0.863 (inactive); in assay [9], 0.91 (inactive); in assay [10], 0.456; in [11] it was 0.964; in assay [12], -0.471; in assay [13], 0.644. For the same compound, the z-score was -1.98 in [14]; -2.23 in assay [15]; -0.627 in assay [16]; 0.0264 (inactive) in assay [17]; -1.24 in assay [18]; -0.409 in assay [19]. Also, the z-score in [20] is -0.531 (inactive). In assay [2], this compound displayed a composite z-score of 0.171.

(Values after PubChem BioAssay.)
